Paper PMC10668032, “Altered binding affinity of SIX1-Q177R correlates with enhanced WNT5A and WNT pathway effector expression in Wilms tumor”
In all, about 33,000 sequences were measured (“e-score”: median about -0.053, highest 2% from about 0.38 on). The entries come from a sample that favours the highest values as a whole.

Target: T1, SIX1 homeodomain (reference allele) (human, UniProt Q15475 108-198)
T1 sequence: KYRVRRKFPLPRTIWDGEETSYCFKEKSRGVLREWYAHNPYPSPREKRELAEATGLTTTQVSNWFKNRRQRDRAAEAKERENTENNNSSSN
Assay: universal protein binding microarray; Universal all-10-mer PBM (8x60K, AMADID 030236), 300 nM GST-tagged protein, Alexa Fluor 488 anti-GST; buffer, salt, pH and temperature not stated (as in Berger); high values mean tight binding
Settings: protein: ivt; tags: N-terminal GST; dsDNA, one strand shown
Method in brief: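 Homeodomains fused to GST were made by in vitro transcription/translation and measured by anti-GST western blot with a recombinant GST standard curve. At 300 nM final concentration, they were applied in duplicate to universal 'all 10-mer' protein binding microarrays (8×60K format).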

| Sequence | binding signal [E-score] |
| --- | --- |
| GATCTAGA | 0.252 ± 0.0586 |
| TATATAAA | 0.197 ± 0.00308 |
| GATTATAC | 0.34 ± 0.0371 |
| ATCGGGGG | 0.223 ± 0.00524 |
| ATATGTAC | 0.244 ± 0.0293 |
| CAGATCAC | 0.3666 ± 0.00216 |
| GATACACC | 0.469 ± 0.00523 |
| AAATCCCC | 0.181 ± 0.0853 |
| ACTGATCG | 0.156 ± 0.0405 |
| TCAATCCA | 0.163 ± 0.0587 |
| ATATAGCA | 0.248 ± 0.0375 |
| ATCGAAGG | 0.179 ± 0.0692 |
| GCCCCTCC | 0.158 ± 0.185 |
| ACTACCTA | 0.157 ± 0.0187 |
| ATACTCGG | 0.316 ± 0.01 |
| AACTACAC | 0.169 ± 0.006 |
| GGGACACC | 0.341 ± 0.0406 |
| GATCATAC | 0.3778 ± 0.00307 |
| ATATGTTC | 0.334 ± 0.0471 |
| CTAATCTC | 0.175 ± 0.0194 |
| GGGTATAA | 0.375 ± 0.0497 |
| ATCGGTTC | 0.248 ± 0.0232 |

| Sequence | binding signal [E-score] |
| --- | --- |
| ACAAGGTA | 0.192 ± 0.0136 |
| CAGATTAC | 0.187 ± 0.0577 |
| AATACCTA | 0.289 ± 0.0733 |
| CAGATCCC | 0.295 ± 0.0571 |
| GATCGACC | 0.162 ± 0.12 |
| GGTATACC | 0.464 ± 0.0068 |
| CCAAGATC | 0.22 ± 0.0354 |
| CGATCGGC | 0.1802 ± 0.00119 |
| AGGATAAT | 0.295 ± 0.036 |
| AACACCAC | 0.255 ± 0.026 |
| GGACACGA | 0.176 ± 0.0225 |
| AGTGTCAC | 0.253 ± 0.0143 |
| GAAACACC | 0.189 ± 0.0066 |
| GATACTAA | 0.362 ± 0.0288 |
| TACTGATA | 0.418 ± 0.0125 |
| CATATTAG | 0.191 ± 0.0531 |
| GATCACTA | 0.371 ± 0.0113 |
| ATCGCTAG | 0.279 ± 0.0337 |
| ATACTGCA | 0.242 ± 0.0213 |
| AACGGATT | 0.204 ± 0.0564 |
| ACGGGGGA | 0.217 ± 0.0264 |
| ACAGGGAT | 0.297 ± 0.0162 |

| Sequence | binding signal [E-score] |
| --- | --- |
| GATATGTA | 0.383 ± 0.0265 |
| GGTGTAGA | 0.317 ± 0.04 |
| CCCCGATC | 0.346 ± 0.0685 |
| ATATGTCA | 0.166 ± 0.0885 |
| ATATGGTA | 0.256 ± 0.011 |
| ATGTATGA | 0.261 ± 0.0176 |
| ATCGATTC | 0.2 ± 0.0315 |
| GATCATAA | 0.306 ± 0.00493 |
| CGTATATA | 0.253 ± 0.0289 |
| TATCCCCA | 0.35 ± 0.00527 |
| AATACACC | 0.336 ± 0.00415 |
| CAGATCTG | 0.216 ± 0.124 |
| GAAGATCA | 0.196 ± 0.071 |
| ATCCCTCC | 0.329 ± 0.0164 |
| ATCGCTCA | 0.192 ± 0.00955 |
| CCAATTAG | 0.188 ± 0.014 |
| ATACGCAG | 0.314 ± 0.0177 |
| GGATACCA | 0.426 ± 0.0353 |
| ATATCCCA | 0.418 ± 0.0119 |
| GACGATCC | 0.387 ± 0.0391 |
| AAGTATAT | 0.184 ± 0.103 |
| GATCCACC | 0.394 ± 0.0435 |

| Sequence | binding signal [E-score] |
| --- | --- |
| ATATGGGC | 0.326 |
| ACCCGGAT | 0.411 ± 0.0469 |
| AGATCCCC | 0.384 ± 0.0161 |
| GATATCGA | 0.42 ± 0.0378 |
| GTATCCAC | 0.3951 ± 0.00369 |
| CGTGATAG | 0.244 ± 0.00391 |
| AATACCAC | 0.33 ± 0.0283 |
| AAAGATAT | 0.351 ± 0.0934 |
| ATCAAACC | 0.261 ± 0.00716 |
| ATCCGCTC | 0.377 ± 0.0055 |
| GATACGGC | 0.4543 ± 0.00163 |
| CCGATCTA | 0.2622 ± 0.00225 |
| AGATATAT | 0.337 ± 0.0754 |
| GTTTGATA | 0.379 ± 0.067 |
| ATATCGCG | 0.422 ± 0.0273 |
| ATCACCGC | 0.191 ± 0.00595 |
| ATCCGGAT | 0.446 ± 0.0263 |
| GAACTATC | 0.23 ± 0.0598 |
| GGAACACC | 0.187 ± 0.018 |
| AGATACAA | 0.168 ± 0.0186 |
| ATATCAGC | 0.404 ± 0.0329 |
